# Assay outcomes (PubChem)
# Shown are actives, neighbours in structure and some others; about 3.6% of the full set was active somewhere.
# BJeLR viability = kills HRASV12-expressing BJeLR cells. BJeLR (HRASV12) viability, CellTiter-Glo ATP luminescence, 48 h. inhibition, % (concentration not given with the values). hit rate 0.17% among 300,000. AID 1554; in the data active means inhibition above about 50%; inconclusive means no clear call, values can overlap the other calls
# Autofluor counter = compound fluorescence in toxin protease inhibitor counterscreen | compound autofluorescence counterscreen, microsphere flow cytometry; hits give high values | fluorescence intensity (test concentration not listed) | hit rate 3.1% among 360,000; in the data active means fluorescence intensity above about 16000; inconclusive means no clear call, values can overlap the other calls
# BoNT-A LC inh2 = inhibitors of Botulinum neurotoxin A light chain protease. multiplex microsphere protease substrate cleavage, flow cytometry. inhibition, % at 10 µM. hit rate 0.17% among 360,000. AID 588499
# 3CLpro inhibitor = SARS-CoV 3CLpro protease inhibition | hit rate 0.14% among 290,000 | inhibition, % at 6 µM | P0C6X7 | recombinant SARS-CoV 3CLpro, quenched FRET peptide cleavage; in the data active means inhibition above about 12%
# BoNT F protease = blocks Botulinum neurotoxin F light chain protease. hit rate 0.22% among 360,000. inhibition, % at 10 µM. Multiplex microsphere protease cleavage assay, flow cytometry; in the data active means inhibition above about 35%, passing the limit was not always enough; inconclusive means no clear call, values can overlap the other calls
# Anthrax LF inh2 = inhibitors of Bacillus anthracis lethal factor protease. hit rate 0.12% among 360,000. multiplex microsphere protease cleavage assay, LF. P15917. inhibition, % at 10 µM
# Target sequence (P15917 whole entry, looked up): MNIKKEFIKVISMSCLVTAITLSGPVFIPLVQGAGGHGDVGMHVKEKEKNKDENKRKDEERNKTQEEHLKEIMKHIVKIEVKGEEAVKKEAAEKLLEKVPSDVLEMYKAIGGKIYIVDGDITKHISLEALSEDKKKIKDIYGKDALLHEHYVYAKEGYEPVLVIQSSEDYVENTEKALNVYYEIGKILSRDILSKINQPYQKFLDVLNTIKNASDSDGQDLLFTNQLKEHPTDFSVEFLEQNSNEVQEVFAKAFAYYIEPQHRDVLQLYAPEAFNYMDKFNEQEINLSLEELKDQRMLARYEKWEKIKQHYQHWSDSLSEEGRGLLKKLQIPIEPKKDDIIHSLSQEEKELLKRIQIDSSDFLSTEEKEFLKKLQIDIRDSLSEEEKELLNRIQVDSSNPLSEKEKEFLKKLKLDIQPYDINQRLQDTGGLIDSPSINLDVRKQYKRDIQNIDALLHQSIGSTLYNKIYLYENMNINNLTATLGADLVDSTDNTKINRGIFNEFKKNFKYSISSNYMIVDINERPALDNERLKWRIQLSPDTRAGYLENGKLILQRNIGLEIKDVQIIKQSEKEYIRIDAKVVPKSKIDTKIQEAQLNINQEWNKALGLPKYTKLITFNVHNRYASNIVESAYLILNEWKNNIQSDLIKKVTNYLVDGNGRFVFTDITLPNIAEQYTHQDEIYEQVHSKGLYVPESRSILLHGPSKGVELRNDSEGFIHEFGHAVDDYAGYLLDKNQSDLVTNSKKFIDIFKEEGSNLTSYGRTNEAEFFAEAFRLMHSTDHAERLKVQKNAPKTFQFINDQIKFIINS
# A number is an active result; n = inactive; u = inconclusive; x = no result shown. Unless noted, no stated cut-off is given here; in the data, active means inhibition above about 30%; inconclusive means no clear call, values can overlap the other calls; inactive means below that.
SMILES,BJeLR viability,Autofluor counter,BoNT-A LC inh2,3CLpro inhibitor,BoNT F protease,Anthrax LF inh2
NS(=O)(=O)c1ccc(CCNC(=O)C(=O)NCC2OCCN2S(=O)(=O)c2ccc(Cl)cc2)cc1 (stereo not given),n,n,n,n,n,n
CCOc1cc(CNCCc2ccc(S(N)(=O)=O)cc2)ccc1OCc1ccccc1,n,22507,n,n,n,n
CCC1(C)Cc2c(C#N)c(N)sc(=S)c2CO1 (stereo not given),n,n,75,n,n,41
COc1ccc(NC(=O)N(C)C[C@H]2Oc3c(NC(=O)C4CCCCC4)cccc3C(=O)N([C@H](C)CO)C[C@@H]2C)cc1,x,n,n,x,n,n
COC(=O)c1c(NC(=O)c2ccccc2)sc2c1CC(C)(C)OC2,n,16350,u,n,n,n
CC1(C)COC2(OC1)C(=O)N(CN1CCOCC1)c1ccccc12,n,n,n,n,n,n
CCOC(=O)COc1ccc2c3c(c(=O)oc2c1C)CCC3,n,n,n,n,n,n
O=C(c1ccccc1)c1nc2c(n1O)CCCCC2,n,n,n,n,n,n
CCN(CC)C(=O)CSc1nc2c(sc(=S)n2-c2ccccc2)c(=O)n1Cc1ccco1,n,21125,n,n,n,n
O=C(c1ccccc1)N1N=C(C(F)(F)F)CC1(O)c1ccccc1 (stereo not given),n,n,n,n,n,38.5
Cc1cc(C)c(C#N)c(SCC(=O)c2cccs2)n1,n,22840,u,n,n,n
CCOC(=O)C1=C(N)OC2=C(C(=O)CC(C)(C)C2)C1c1cccnc1 (stereo not given),n,22141,n,n,n,n
O=C(C1CCCN(S(=O)(=O)Cc2ccccc2)C1)N1CCC(Cc2ccccc2)CC1 (stereo not given),n,21341,n,n,n,n
Cc1cc(C)c2c(CN3CCN(C)CC3)cc(=O)oc2c1,n,16812,n,n,n,n
O=C(CSc1ncccn1)N(Cc1cccnc1)C(CCc1ccccc1)c1nc2ccccc2[nH]1 (stereo not given),x,n,n,x,n,n
Cc1cc(N2CCN(C(=O)c3ccco3)CC2)n2nc(-c3cccc(Cl)c3)cc2n1,n,16545,u,n,n,n
CN[C@H]1CCc2cc(OC)c(OC)c(OC)c2-c2ccc(N(C)CC(OC)OC)c(=O)cc21,52.6,n,n,n,n,n
CCNS(=O)(=O)c1ccc(NS(C)(=O)=O)cc1,n,n,n,n,n,n
CCCOc1ccc(-c2nc(C#N)c(NCC3CCCO3)o2)cc1 (stereo not given),n,24772,n,n,n,n
O=C(O)CCC(=O)N1CCc2cc(S(=O)(=O)NC3CCCC3)ccc21,n,21391,n,n,n,n
CCOc1ccc(OCC)c(NC(=O)CSc2nc3ccccc3c(=O)n2C)c1,n,22042,n,n,n,n
C=CCn1c(SCC(=O)Nc2ccccc2)nc2scc(-c3cccs3)c2c1=O,n,n,n,n,n,n
COc1ccc(Oc2ccc(N/C=C3/CCCC3=O)cc2)cc1,n,n,n,n,n,n
O=P(OC1CCCCC1)(OC1CCCCC1)C(O)c1c(Cl)cccc1Cl (stereo not given),n,17127,n,n,n,n
COc1ccc(Cc2c(-c3cccc(Br)c3)nc3ccc(Cl)cn23)c(C)c1,x,n,n,x,n,n
SMILES,BJeLR viability,Autofluor counter,BoNT-A LC inh2,3CLpro inhibitor,BoNT F protease,Anthrax LF inh2
O=C(O)CCCN1C(=O)/C(=C/c2ccc(-c3nc4ccccc4s3)o2)SC1=S,n,n,30,n,n,40
Cc1noc(C)c1C(=O)N1CCN(C(=O)c2sc3cc(Cl)ccc3c2Cl)CC1,n,18980,n,n,n,n
O=C(COC(=O)CNC(=O)c1ccccc1)Nc1ccc(F)c([N+](=O)[O-])c1,n,n,n,n,n,n
O=C(CN1C(=O)NC(c2ccccc2)(c2ccccc2)C1=O)NCCc1ccc(F)cc1,x,n,n,x,n,n
CCc1ccc(/C=C2/SC(=S)N(CCC(=O)NCCCN3CCOCC3)C2=O)cc1,106,n,n,n,n,n
CCn1c(SCC(=O)Nc2ccc3c(c2)OCO3)nnc1C(C)C,n,n,n,n,n,n
NC(=O)CSc1ccc(F)cc1,n,n,n,n,n,n
O=C(CN1CCN(CCN2C(=O)c3cccc4cccc(c34)C2=O)CC1)c1ccc(F)cc1,n,22837,n,n,n,n
CCOC(=O)C1CCCN(C(=O)Cc2c(C(=O)O)[nH]c3ccccc23)C1 (stereo not given),n,23230,n,n,n,n
Cc1ccc(C(=O)NCC(=O)Nc2ncccc2C)s1,n,n,n,x,n,n
CCOc1ccccc1-c1nc(CN2CCCN(C(=O)c3ccco3)CC2)c(C)o1,n,n,n,n,n,n
O=C(c1ccccc1)N1CCN(c2ccccc2)CC1,x,n,n,x,n,n
COc1cccc(-c2nnc(SCC(=O)OC(C)C)n2N)c1,n,19700,n,n,n,n
Cc1c(C(=O)Nc2ccccc2)sc2nc(-c3ccccc3)cn12,n,23471,n,n,n,n
COc1ccc(N(C)S(=O)(=O)c2cccc3cccnc23)c(OC)c1,n,16783,n,n,n,n
FC(F)(F)c1cccc(N2CCN(Cc3cccnc3)CC2)c1,n,16207,n,n,n,n
CCOC(=O)c1c[nH]c2c(C)cc(C)cc2c1=O,n,20267,u,n,n,n
O=C(NCc1ccc2c(c1)OCO2)c1cccc(S(=O)(=O)N2CCCC2)c1,n,n,n,n,n,n
O=c1ccc(S(=O)(=O)N2CCCC2)cn1Cc1nc(-c2ccc(F)cc2)no1,x,57271,n,x,n,n
CCCCCn1c(CN2CCN(C(=O)OCC)CC2)nc2c1c(=O)[nH]c(=O)n2C,n,n,n,n,n,n
O=C(CCCCCn1c(=S)[nH]c2ccc(N3CCOCC3)cc2c1=O)NCc1ccc(Cl)cc1,n,n,n,n,n,n
Cc1ccccc1-c1noc(-c2ccccc2C(=O)NCC2CCCO2)n1 (stereo not given),n,n,n,n,n,n
CCCCN(C)C(=O)c1oc2ccc(S(=O)(=O)N3CCCCCC3)cc2c1C,n,23104,n,n,n,n
COc1ccc(OC)c(C2SCCN2S(C)(=O)=O)c1 (stereo not given),n,22914,n,n,n,n
O=C1CCN(Cc2cccnc2)CCN1[C@H](CO)Cc1ccccc1,n,n,n,n,n,n
SMILES,BJeLR viability,Autofluor counter,BoNT-A LC inh2,3CLpro inhibitor,BoNT F protease,Anthrax LF inh2
O=C(OCc1ccc(F)cc1)c1cc(S(=O)(=O)N2CCCCC2)ccc1N1CCOCC1,n,u,n,x,n,u
CC(=O)Nc1nc(S(=O)(=O)c2ccc(C)cc2)c(Cl)s1,n,n,n,n,n,n
O=C(N/C(=C/c1ccco1)C(=O)N1CCCCCC1)c1ccccc1,n,n,n,n,n,n
CN(/N=C/c1ccncc1)c1cnn(-c2ccc(F)c(Cl)c2)c(=O)c1Cl,n,20433,n,n,n,n
O=C(Nn1c(O)c(C=C2N=c3ccccc3=N2)sc1=S)c1cccc(Cl)c1,n,n,54.7,n,55.0,55.7
CC(C)c1cc(Br)ccc1OCCN1C(=O)NC(C)(C)C1=O,n,n,n,n,n,n
Cc1nc(C(F)(F)F)c(C(=O)NC(=O)Nc2ccccc2)s1,n,16731,n,n,n,n
CCC(C)NC(=O)COc1ccc(Br)c(C)c1 (stereo not given),n,20456,n,n,n,n
